Assay results published in PubChem BioAssay AID1671202 (University of Kansas High Throughput Screening Laboratory, 2021).
Where “and” joins values, the source holds several entries; their conditions need not be identical. Equal entries are not always repeated. Screen size: about 190,000 compounds; about 6,900 (3.6%) were called active. The sample holds actives, similar compounds and a random draw of the others, so the mix is not that of the screen. No stated cut-off is given here; in the data, active means inhibition above about 50%; inactive means the rest. A structure can be active in one record and inactive in another.

These compounds were tested against Huntingtin (Homo sapiens) (UniProt P42858) (assay: mutant huntingtin-calmodulin interaction inhibitors – biochemical, AlphaScreen, primary screen (AID 1671202;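 on inhibition: 0% = both proteins with DMSO and 100% = one protein alone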)). Details: AlphaScreen His-mHTT/GST-CaM binding, luminescence; at 15 µM, stronger effect = higher value.
Sequence of Huntingtin (Homo sapiens) (P42858 whole entry, looked up, stated change not applied): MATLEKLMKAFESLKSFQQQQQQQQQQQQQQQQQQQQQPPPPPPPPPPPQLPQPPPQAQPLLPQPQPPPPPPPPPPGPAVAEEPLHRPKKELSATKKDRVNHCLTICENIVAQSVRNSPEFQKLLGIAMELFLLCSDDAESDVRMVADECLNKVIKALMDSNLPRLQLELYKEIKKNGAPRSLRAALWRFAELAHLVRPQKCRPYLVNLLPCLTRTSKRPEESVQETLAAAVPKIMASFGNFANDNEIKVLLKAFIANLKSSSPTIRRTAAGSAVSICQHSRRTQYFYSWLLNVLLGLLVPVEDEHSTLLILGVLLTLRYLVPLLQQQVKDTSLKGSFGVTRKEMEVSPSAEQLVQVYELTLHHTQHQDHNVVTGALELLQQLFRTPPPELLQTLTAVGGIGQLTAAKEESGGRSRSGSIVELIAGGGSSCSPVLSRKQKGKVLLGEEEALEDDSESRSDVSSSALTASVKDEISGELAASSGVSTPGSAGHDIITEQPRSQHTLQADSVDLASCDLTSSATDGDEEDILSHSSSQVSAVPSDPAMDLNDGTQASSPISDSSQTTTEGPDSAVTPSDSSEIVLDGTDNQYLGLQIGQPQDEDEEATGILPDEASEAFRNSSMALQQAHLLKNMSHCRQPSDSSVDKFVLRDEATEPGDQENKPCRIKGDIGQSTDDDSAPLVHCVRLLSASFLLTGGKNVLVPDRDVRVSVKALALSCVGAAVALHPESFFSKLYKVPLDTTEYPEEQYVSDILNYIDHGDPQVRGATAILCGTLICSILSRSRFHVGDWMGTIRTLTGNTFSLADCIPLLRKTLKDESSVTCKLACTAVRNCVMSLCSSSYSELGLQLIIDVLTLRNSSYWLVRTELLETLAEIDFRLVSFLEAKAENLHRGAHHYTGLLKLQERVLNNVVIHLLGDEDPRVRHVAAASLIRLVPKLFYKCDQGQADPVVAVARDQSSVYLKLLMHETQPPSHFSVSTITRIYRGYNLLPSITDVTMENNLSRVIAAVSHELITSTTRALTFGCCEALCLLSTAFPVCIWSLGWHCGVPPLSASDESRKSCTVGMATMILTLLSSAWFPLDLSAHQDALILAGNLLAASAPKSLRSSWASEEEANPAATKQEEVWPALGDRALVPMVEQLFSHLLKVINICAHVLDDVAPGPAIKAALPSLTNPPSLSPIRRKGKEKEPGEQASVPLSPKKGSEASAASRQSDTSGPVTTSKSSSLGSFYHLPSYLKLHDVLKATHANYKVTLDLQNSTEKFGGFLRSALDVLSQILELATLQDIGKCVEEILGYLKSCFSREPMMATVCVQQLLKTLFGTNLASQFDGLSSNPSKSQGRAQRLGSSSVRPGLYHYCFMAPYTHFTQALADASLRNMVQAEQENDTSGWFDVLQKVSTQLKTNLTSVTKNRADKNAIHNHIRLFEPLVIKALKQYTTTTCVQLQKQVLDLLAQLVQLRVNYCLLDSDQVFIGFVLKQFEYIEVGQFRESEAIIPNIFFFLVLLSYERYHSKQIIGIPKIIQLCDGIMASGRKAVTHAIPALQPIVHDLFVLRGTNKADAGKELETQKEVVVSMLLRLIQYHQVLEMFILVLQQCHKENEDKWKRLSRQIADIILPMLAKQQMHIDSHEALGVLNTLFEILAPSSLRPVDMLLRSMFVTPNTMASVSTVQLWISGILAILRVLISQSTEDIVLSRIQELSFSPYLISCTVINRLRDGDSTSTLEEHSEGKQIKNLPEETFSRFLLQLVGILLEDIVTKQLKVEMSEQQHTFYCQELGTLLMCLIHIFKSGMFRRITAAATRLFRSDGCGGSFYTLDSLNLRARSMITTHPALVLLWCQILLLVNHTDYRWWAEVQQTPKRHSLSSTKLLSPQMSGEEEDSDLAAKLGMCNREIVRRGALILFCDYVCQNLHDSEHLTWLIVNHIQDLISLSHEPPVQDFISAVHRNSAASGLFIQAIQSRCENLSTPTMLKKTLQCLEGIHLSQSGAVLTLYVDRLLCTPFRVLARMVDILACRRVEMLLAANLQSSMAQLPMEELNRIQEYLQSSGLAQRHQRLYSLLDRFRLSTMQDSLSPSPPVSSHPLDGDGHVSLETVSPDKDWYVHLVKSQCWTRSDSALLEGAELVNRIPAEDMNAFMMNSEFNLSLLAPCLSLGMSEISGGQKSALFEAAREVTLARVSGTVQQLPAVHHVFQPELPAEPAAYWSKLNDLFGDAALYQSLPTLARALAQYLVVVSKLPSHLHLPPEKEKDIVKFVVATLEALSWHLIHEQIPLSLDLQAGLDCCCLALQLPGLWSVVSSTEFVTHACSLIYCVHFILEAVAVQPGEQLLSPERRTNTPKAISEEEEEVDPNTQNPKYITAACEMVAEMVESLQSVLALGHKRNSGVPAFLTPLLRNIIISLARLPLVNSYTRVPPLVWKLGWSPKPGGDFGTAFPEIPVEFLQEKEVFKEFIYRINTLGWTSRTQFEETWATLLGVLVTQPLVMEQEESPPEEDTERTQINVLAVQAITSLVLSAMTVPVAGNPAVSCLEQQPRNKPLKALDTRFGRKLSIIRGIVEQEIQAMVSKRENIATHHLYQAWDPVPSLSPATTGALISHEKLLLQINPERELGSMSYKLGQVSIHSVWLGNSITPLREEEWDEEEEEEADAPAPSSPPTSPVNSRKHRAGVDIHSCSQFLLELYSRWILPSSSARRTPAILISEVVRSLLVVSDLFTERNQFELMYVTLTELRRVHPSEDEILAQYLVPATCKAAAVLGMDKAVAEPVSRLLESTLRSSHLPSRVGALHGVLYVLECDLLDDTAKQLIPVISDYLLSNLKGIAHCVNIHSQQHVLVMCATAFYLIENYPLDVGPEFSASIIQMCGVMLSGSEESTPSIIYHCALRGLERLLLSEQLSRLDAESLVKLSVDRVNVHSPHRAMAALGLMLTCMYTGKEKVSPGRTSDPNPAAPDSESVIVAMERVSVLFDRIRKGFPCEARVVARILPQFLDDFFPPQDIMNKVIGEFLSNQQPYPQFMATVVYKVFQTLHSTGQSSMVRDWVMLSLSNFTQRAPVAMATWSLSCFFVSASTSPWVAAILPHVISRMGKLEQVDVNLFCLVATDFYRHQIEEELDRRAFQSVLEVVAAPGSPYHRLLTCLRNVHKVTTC

SMILES	inhibition
CCCCOc1ccc(C(=O)Nc2nnc(-c3ccncc3)o2)cc1	40.2% (inactive)
Cn1nccc1C(=O)N1CCC(c2nncn2-c2ccccc2)CC1	-1.38% (inactive)
Cc1cccc(C2C3=C(CCCC3=O)N=C3c4ccccc4C(=O)C32)c1 (configuration not stated)	8% (inactive)
CCOc1cccc(C(=O)Nc2ccc(-c3nc4ncccc4o3)cc2)c1	-4% (inactive)
CCCCN(C)S(=O)(=O)c1ccc(C(=O)Nc2nnc(C)o2)cc1	32% (inactive)
O=C(Nc1ccc(F)cc1)c1cc(S(=O)(=O)NCCc2ccc(Cl)cc2)ccc1F	61% (active)
Cc1ccc(NC(=O)CC2COc3ccccc3NC2=O)cc1C (configuration not stated)	-3.7% (inactive)
CC(C)OCCCNC(=O)CN1C(=O)/C(=C/c2cccc(Cl)c2)Sc2ccccc21	9% (inactive)
COc1ccc(C=C2Oc3cc(OC(C)=O)ccc3C2=O)c(OC)c1OC	16.2% (inactive)
CC(=O)Nc1ccc(N/C=C(\C#N)c2nc(-c3ccccc3)cs2)cc1	4% (inactive)
Cc1ccc(CNC(=O)C2CC(=O)N(C3CCCCC3)C2)cc1 (configuration not stated)	2.18% (inactive)
CC1=C(C#N)C(=O)N(CC(C)O)C(=O)/C1=C\c1ccc(-c2cccc(Cl)c2Cl)o1 (configuration not stated)	93% (active)
Cc1ccc(NC(=O)N2CCC3(CC2)Nc2cc(F)ccc2-n2cccc23)c(Cl)c1	31.9% (inactive)
O=C(c1cccc2c1CCN2C(=O)C1CC1)N1CCOCC1	-4.9% (inactive)
O=C1C(Nc2ccc(Br)cc2)=CC(=NS(=O)(=O)c2cccs2)c2ccccc21	80% (active)
COc1cc(OC)c(NC(=O)N2CC3CCCN3c3ccccc32)cc1Cl (configuration not stated)	38.8% (inactive)
COc1cc(NCCCCN2C(=O)c3ccccc3C2=O)c2nccc(C)c2c1	4% (inactive)
CC1=C/C(=N\Oc2ccc3noc4c3c2C(=O)c2ccccc2-4)C(C(C)C)=CC1=O	active
CC(=O)Nc1ccc(S(=O)(=O)N2CCN(C3CCCCCCC3)CC2)cc1	2% (inactive)
COc1cccc(CN2CCc3nc(N4CCN(c5ccc(F)cc5)CC4)ncc3C2)c1	-4.69% (inactive)
CCC(C)NC(=O)c1ccc2c(c1)nc1n2CCCC1 (configuration not stated)	-4.18% (inactive)
Cc1ccc(S(=O)(=O)NCC2CCN(C(=O)Oc3ccccc3)CC2)s1	-6.7% (inactive)
Cc1cc(CNC(=O)CSc2ccncc2)no1	-14.6% (inactive)
O=C1C2C3C=CC(C3)C2C(=O)N1c1ccc(Nc2ccc3c(c2)CCC3)c([N+](=O)[O-])c1 (configuration not stated)	74% (active)
Cc1nc(-c2nnc(NC(=O)c3ccnn3C)o2)cs1	50.2% (active)

SMILES	inhibition
CC(C)=CCOc1ccc2cc(-c3ccccc3)c(=O)oc2c1	-45.3% (inactive)
O=c1[nH]c2ccc(S(=O)(=O)Nc3ccc(OC(F)(F)F)cc3)cc2o1	0% (inactive)
Cc1ccccc1OCC(=O)Nc1nnc(C2CC(=O)N(c3ccccc3)C2)o1 (configuration not stated)	-0.23% (inactive)
c1ccc(-c2nnc(N3CCOCC3)c3ccccc23)cc1	-4.1% (inactive)
Cc1ccc(C)c(N=c2oc3ccccc3cc2C(=O)Nc2nccs2)c1	-4% (inactive)
CN(Cc1cn(Cc2ccc(C(F)(F)F)cc2)nn1)C1CN(Cc2cn(Cc3ccc(C(F)(F)F)cc3)nn2)S(=O)(=O)C1 (configuration not stated)	10.9% (inactive)
COc1ccccc1NC(=O)c1cc(S(=O)(=O)NCc2ccccc2Cl)ccc1F	-3% (inactive)
Cc1cc(S(=O)(=O)NCC2(O)CCOCC2)c(Cl)cc1Cl	-11.3% (inactive)
CCOc1ccc(-c2nn(C)c(C)c2Oc2ccccc2)c(O)c1	-3.5% (inactive)
CCCn1cnc2c1c(=O)n(CC)c(=O)n2-c1ccc(C)cc1	0.6% (inactive)
Cc1cc(NC(=O)N2CC3CCCN3c3ccccc32)ccc1Br (configuration not stated)	87% (active)
CC(C)CNC(=O)C(=O)NCC(c1ccco1)S(=O)(=O)c1cccs1 (configuration not stated)	-9.6% (inactive)
COc1ccc2c(c1)C1=NN(C(C)=O)C(c3cccc([N+](=O)[O-])c3)C1CC2 (configuration not stated)	3% (inactive)
COc1ccc(CN(CC(=O)NCCc2ccccc2)S(=O)(=O)c2cccnc2)cc1	-5.6% (inactive)
O=C(CSc1nc2ccsc2c(=O)n1Cc1ccccc1F)NC1CCCC1	-3% (inactive)
CN1CCC(NC(=O)C2CCN(c3nc4ccc(-c5ccsc5)nc4s3)CC2)CC1	70.8% (active)
CC(C)(C)C(=O)NCCC(O)C1CC1 (configuration not stated)	-4% (inactive)
CN(C)c1ccc(C2Nc3ccccc3NC3=C2C(=O)CC(c2ccc(Cl)cc2)C3)cc1 (configuration not stated)	63% (active)
COc1cc(-c2ccc(O)c(O)c2)cc(=O)c2c(C)oc(C)c12	49% (inactive)
CN(Cc1ccccc1F)c1cc2c(c3c1ccn3C)C1CCC2O1 (configuration not stated)	75.9% (active)
CC(C(=O)Nc1ccc(Cl)c(C(F)(F)F)c1)N1C(=O)c2ccccc2C1=O (configuration not stated)	24% (inactive)
O=C(Nc1ccc(Cn2cncn2)cc1)c1ccc(Cl)cc1	17.8% (inactive)
CC1(C)CC(=O)C(C(=N)CC2CC(=O)NC(=O)C2)=C(O)C1	3% (inactive)
Cc1n[nH]c(=O)nc1N/N=C/c1cccs1	active
O=C(c1ccc(F)cc1)N1CCc2nc[nH]c2C1	-20.2% (inactive)

SMILES	inhibition
CCOc1ccc(CN2CCCC2c2c(C)noc2CC)cc1 (configuration not stated)	-51.7% (inactive)
N#C/C(=C\c1cccn1-c1ccc([N+](=O)[O-])cc1)c1nn(CCO)c(N)c1C#N	-2.4% (inactive) and 4% (inactive)
COc1cc(C(c2cc3c(cc2O)OCO3)N2CCCC2)cc(OC)c1OC (configuration not stated)	81.6% (active)
COc1ccc(CN2CCc3nc(Nc4ccc5c(c4)OCCO5)ncc3C2)cc1	55.6% (active)
Cc1ccc(NC(=O)c2cnn3c2NC(c2ccco2)CC3C(F)(F)F)cc1C (configuration not stated)	-4% (inactive)
O=C(CSC1=Nc2ccccc2C2=NC(Cc3ccccc3)C(=O)N12)c1ccc(O)c(O)c1 (configuration not stated)	57% (active)
COC(=O)c1cccc(NC(=O)N2CCc3c(nc4cc(-c5ccccc5)[nH]n4c3=O)C2)c1	7.79% (inactive)
Cn1nccc1C(=O)N1CCCC(c2n[nH]c(C3CC3)n2)C1 (configuration not stated)	5.54% (inactive)
CC1C(=O)N(c2ccccc2-c2ccccc2)CCN1C(=O)C1CCCC1 (configuration not stated)	3.1% (inactive)
CC(C)(C)NC(=O)c1ccc2c(c1)CCN2C(=O)C1CC1	-4.5% (inactive)
COc1ccc(NC(=O)N2CCC(Cc3ccccc3)CC2)cc1	-3.2% (inactive)
CC(=O)c1cc2c3c(c1)C1C=CCC1C(c1cccc([N+](=O)[O-])c1)N3CC1CC=CC21 (configuration not stated)	97% (active)
CCOc1ccc(CNC(=O)C2CCCN(c3ccc(N4CCOCC4)nn3)C2)cc1 (configuration not stated)	-1.05% (inactive)
COc1ccc(-c2ncc3c(n2)CCN(C(=O)c2cccc(OC)c2)C3)cc1	11.1% (inactive)
O=C(NCCN1CCOCC1)Nc1cccc(Cl)c1	-4% (inactive)
Cc1ccc(C2NC(=O)c3c(sc4c3CCCC4)N2)cc1 (configuration not stated)	5% (inactive)
COc1ccc(C2CC(=O)C(C=Nc3cc(Cl)ccc3O)=C(O)C2)cc1 (configuration not stated)	4% (inactive)
N#CC1=C(N)Oc2ccc3ncccc3c2C1c1ccccc1F (configuration not stated)	49% (inactive)
Cn1nc(C(=O)NCc2ccccc2)c2c1CCN(C(=O)c1cccc(F)c1)C2	64.8% (active)
O=C1CCC[C@@H]2C[C@@]3(C[C@@H]4CCN1[C@H]24)Nc1ccccc1NC3=NCc1ccccc1	11.5% (inactive)
CCOc1ccccc1/C=C1\N=C(c2ccc([N+](=O)[O-])cc2Cl)OC1=O	-1% (inactive)
Cc1cccc(-c2cc(C3CCN(S(=O)(=O)c4ccc(C#N)cc4)CC3)[nH]n2)c1	9.71% (inactive)
CCn1cc(-c2ccc(F)cc2)cc1C(=O)NC(C)c1cccnc1 (configuration not stated)	50.5% (active)
O=C(CSc1nnnn1-c1cccc2ccccc12)Nc1ccccc1Cl	-8.1% (inactive)
COCCCNC(=O)C1(C)CCC(=O)N1Cc1ccc(C)cc1 (configuration not stated)	3.12% (inactive)

SMILES	inhibition
Cc1cc(Br)ccc1NC(=O)C(NS(=O)(=O)c1cccs1)C(C)C (configuration not stated)	-6% (inactive)
CC(C)n1cnc2cc(CNC(=O)c3ccccn3)ccc21	14% (inactive)
CCOc1cc(-c2ccc(O)c(OC)c2)cc(=O)c2c(C)oc(C)c12	51% (active)
CCCCS(=O)(=O)N1CC=C(c2cn(CC)c3ncccc23)CC1	8.9% (inactive)
O=C(NCc1ccc(Cl)cc1)c1ccc2ncnc(N3CCOCC3)c2c1	-1.3% (inactive)
CCC(=O)N1CCc2ccccc2C1C(=O)NCc1ccc(OC)cc1 (configuration not stated)	3.87% (inactive)
Cc1ccccc1NS(=O)(=O)c1cc(Br)cc2c1N(C(=O)C1CC1)CC2	2% (inactive)
O=C(Nc1ccc([N+](=O)[O-])cc1Br)c1cncc(Br)c1	-1% (inactive)
COc1ccc(CC(=O)N2CCc3c(c(C(=O)NCc4cccc(C)c4)nn3C)C2)cc1	40.5% (inactive)
COc1ccc2nc3sc(C(=O)N(C)c4cccc(C)c4)cc3cc2c1	5% (inactive)
Cc1ccc(C(C)C)cc1OCCN1CCCC1	-3.2% (inactive)
CC1(C)CC(=O)C2=C(C1)c1c(ccc3ncccc13)NC2c1ccc(O)cc1 (configuration not stated)	2% (inactive)
CS(=O)(=O)N1CCc2cc(NC(=O)Nc3cccc(C(F)(F)F)c3)ccc21	16.1% (inactive)
CC(C)=CC(=O)CC(C)(O)c1ccccc1 (configuration not stated)	1.5% (inactive)
O=S1(=O)c2cccc3cccc(c23)N1Cc1cccc(F)c1	-24.4% (inactive)
O=C(Nc1cccc(Cl)c1)C1CCN(c2nccn3nc(-c4ccccc4)cc23)CC1	4.34% (inactive)
CCOc1ccccc1C(=O)NCc1nnc2n1CCCC2	0.6% (inactive)
COc1cc(OC)c2ccc(=O)oc2c1C(CCN1CCN(c2ccccc2)CC1)c1ccc2c(c1)OCO2 (configuration not stated)	73.2% (active)
Cc1cccc(C(=O)N2CCCN(C(=O)c3cccc(C)c3)CC2)c1	-1.9% (inactive)
COc1cc(OC)c(C2Oc3ccccc3C3CC(c4cccs4)=NN32)cc1OC (configuration not stated)	52% (active)
Cc1nc(-c2ccc(C(=O)Nc3ccc(C)c(F)c3)cc2)cs1	-6% (inactive)
Cc1ccc2oc(C3Nc4ccccc4NC4=C3C(=O)CC(c3cccs3)C4)cc(=O)c2c1 (configuration not stated)	4.8% (inactive) and 92% (active)
